Unmarked numbers belong to inactive results. Records with an inconclusive call do not appear. Entries that show only a call come without a potency. Activity calls are given as the source filed them. Unless noted, the call rests on the fitted dose curve; in most records, active means well fitted curve in the direction sought with a large enough effect in the repeat runs; inconclusive means weak or mixed curves; inactive means no such curve, though single readings can be large; an effect the other way counts as inactive or inconclusive.
How the values were obtained:
[1] = qHTS assay to test for compound auto fluorescence at 535 nm (green) in HEK293 cells (AID 720680)
[2] = qHTS assay to test for compound auto fluorescence at 535 nm (green) in HEK293 cell free culture (AID 720682)
Method in brief: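 Intrinsic compound fluorescence is measured in culture medium containing 10% FBS, with excitation at 485 nm and detection at 535 nm, referenced to fluorescein.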

[3] = qHTS assay to test for compound auto fluorescence at 590 nm (red) in HEK293 cell free culture (AID 720683)
Method in brief: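 Tox21 10K library compounds were pinned into cell-free DMEM with 10% FBS and fluorescence was read at excitation 540 nm. Activity is expressed as Rose Bengal sodium equivalency.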

[4] = qHTS assay to test for compound auto fluorescence at 590 nm (red) in HepG2 cell free culture (AID 720684)
Method in brief: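 Measured in medium alone (MEM containing 10% FBS) following pintool addition of compound; emission at 590 nm with 540 nm excitation, referenced to Rose Bengal sodium.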

[5] = qHTS assay to test for compound auto fluorescence at 460 nm (blue) in HepG2 cell free culture (AID 720685)
Method in brief: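 Compound (23 nL) or DMSO pinned into cell-free MEM with 10% FBS; blue fluorescence read at 405/460 nm excitation/emission, expressed as auto-fluorescence equivalency to triamterene.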

[6] = qHTS assay to test for compound auto fluorescence at 535 nm (green) in HepG2 cell free culture (AID 720686)
[7] = qHTS assay to test for compound auto fluorescence at 460 nm (blue) in HepG2 cells (AID 720687)
Method in brief: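 Cells (2,000/well in MEM with 10% FBS) attached overnight at 37 C, then were exposed to compound or DMSO for 1 hr at 37 C, 5% CO2. Fluorescence read at Ex/Em 405/460 nm, expressed as triamterene-equivalent signal.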

[8] = qHTS assay to identify small molecule antagonists of the glucocorticoid receptor (GR) signaling pathway - cell viability counter screen (AID 720693); further: nearly all actives have a fitted effect of over 55% in size; further: potency means the concentration at half of the fitted maximal effect
[9] = qHTS assay for identifying genotoxic compounds that show differential cytotoxicity against isogenic chicken DT40 cell lines with known DNA damage response pathways - wild type cell line (AID 743012); further: nearly all actives have a fitted effect of over 60% in size; further: potency means the concentration at half of the fitted maximal effect
Method in brief: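 Quantitative HTS on parental DT40 cells: 40 h compound treatment at 37 C/5% CO2, with viability then determined by CellTiter-Glo luminescence. Values serve as the DNA repair-proficient reference for differential cytotoxicity.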

[10] = qHTS assay for identifying genotoxic compounds that show differential cytotoxicity against isogenic chicken DT40 cell lines with known DNA damage response pathways - Rev3 mutant cell line (AID 743014); further: nearly all actives have a fitted effect of over 55% in size; further: potency means the concentration at half of the fitted maximal effect
[11] = qHTS assay to identify small molecule antagonists of the androgen receptor (AR) signaling pathway - cell viability counter screen (AID 743033; further: nearly all actives have a fitted effect of over 45% in size; further: potency means the concentration at half of the fitted maximal effect)
[12] = qHTS assay to identify small molecule antagonists of the androgen receptor (AR) signaling pathway using the MDA cell line - cell viability counter screen (AID 743041; further: nearly all actives have a fitted effect of over 45% in size)
Method in brief: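 Viability counter screen run alongside the AR antagonist reporter: cells seeded 5 h before compound, R1881 added, 16 h incubation at 37C without CO2, fluorescent CellTiter-Fluor signal quantified.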

[13] = molecular target: Glucocorticoid receptor (Homo sapiens) (UniProt P04150); assay: qHTS assay to identify small molecule agonists of the glucocorticoid receptor (GR) signaling pathway (AID 720691; active means well fitted activation curve with a large enough effect in the signal ratio in the repeat runs, not every such curve was filed as active; the % refers to the signal ratio)
Method in brief: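 Beta-lactamase reporter activity, read as fluorescence intensity, was measured in GR-bla HeLa cells exposed to compounds for 18 h at 37 C and then loaded with LiveBLAzer B/G FRET substrate for 2 h at room temperature.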

[14] = molecular target: Glucocorticoid receptor (Homo sapiens) (UniProt P04150); assay: qHTS assay to identify small molecule antagonists of the glucocorticoid receptor (GR) signaling pathway (AID 720692; active means well fitted inhibition curve with a large enough effect in the signal ratio in the repeat runs, not every such curve was filed as active; the % refers to the signal ratio)
Method in brief: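 Fluorescence from cleaved LiveBLAzer B/G FRET substrate reports GRE-driven beta-lactamase in HeLa cells; compounds are tested against 5 nM dexamethasone (final) over 18 h at 37 C, substrate incubation 2 h at room temperature.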

[15] = qHTS assay for identifying genotoxic compounds that show differential cytotoxicity against isogenic chicken DT40 cell lines with known DNA damage response pathways - Rad54/Ku70 mutant cell line (AID 743015); further: nearly all actives have a fitted effect of over 60% in size; further: potency means the concentration at half of the fitted maximal effect
[16] = molecular target: Androgen receptor (Homo sapiens) (UniProt P10275); assay: qHTS assay to identify small molecule antagonists of the androgen receptor (AR) signaling pathway using the MDA cell line (AID 743042; further: nearly all actives have a fitted effect of over 55% in size)
Method in brief: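 MDA-kb2 cells (human breast carcinoma, stably carrying an MMTV-luciferase reporter responsive to AR and GR) were plated at 3,000 cells/well and preincubated 5 hr at 37C, then given compound plus R1881 agonist for 16 h. ONE-Glo luminescence was read.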

[17] = molecular target: Androgen receptor (Homo sapiens) (UniProt P10275); assay: qHTS assay to identify small molecule antagonists of the androgen receptor (AR) signaling pathway (AID 743035; active means well fitted inhibition curve with a large enough effect in the signal ratio in the repeat runs, not every such curve was filed as active; the % refers to the signal ratio)
Method in brief: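 Cell line: GeneBLAzer AR-UAS-bla GripTite (HEK293). Stimulus: R1881 added after compound. Exposure: 16 h, 37C, 5% CO2. Readout: LiveBLAzer B/G FRET fluorescence after 2 h at room temperature.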

[18] = molecular target: Androgen receptor (Homo sapiens) (UniProt P10275); assay: qHTS assay to identify small molecule agonists of the androgen receptor (AR) signaling pathway (AID 743036; active means well fitted activation curve with a large enough effect in the signal ratio in the repeat runs, with a control signal flat, not every such curve was filed as active; the % refers to the signal ratio)
Method in brief: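 Agonist activity was scored by beta-lactamase reporter fluorescence in stably transfected HEK293 cells exposed to compounds for 16 h at 37C and 5% CO2. Substrate loading took 2 h at room temperature.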

[19] = molecular target: Androgen receptor (Homo sapiens) (UniProt P10275); assay: qHTS assay to identify small molecule agonists of the androgen receptor (AR) signaling pathway using the MDA cell line (AID 743040; further: nearly all actives have a fitted effect of over 20% in size)
Method in brief: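 Luminescence from ONE-Glo, read after 30 min at room temperature, reflects MMTV-driven luciferase in MDA-kb2 cells (AR- and GR-responsive). Treatment lasted 16 h at 37C, 0% CO2.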

Sequence of Androgen receptor (Homo sapiens) (P10275 whole entry, looked up): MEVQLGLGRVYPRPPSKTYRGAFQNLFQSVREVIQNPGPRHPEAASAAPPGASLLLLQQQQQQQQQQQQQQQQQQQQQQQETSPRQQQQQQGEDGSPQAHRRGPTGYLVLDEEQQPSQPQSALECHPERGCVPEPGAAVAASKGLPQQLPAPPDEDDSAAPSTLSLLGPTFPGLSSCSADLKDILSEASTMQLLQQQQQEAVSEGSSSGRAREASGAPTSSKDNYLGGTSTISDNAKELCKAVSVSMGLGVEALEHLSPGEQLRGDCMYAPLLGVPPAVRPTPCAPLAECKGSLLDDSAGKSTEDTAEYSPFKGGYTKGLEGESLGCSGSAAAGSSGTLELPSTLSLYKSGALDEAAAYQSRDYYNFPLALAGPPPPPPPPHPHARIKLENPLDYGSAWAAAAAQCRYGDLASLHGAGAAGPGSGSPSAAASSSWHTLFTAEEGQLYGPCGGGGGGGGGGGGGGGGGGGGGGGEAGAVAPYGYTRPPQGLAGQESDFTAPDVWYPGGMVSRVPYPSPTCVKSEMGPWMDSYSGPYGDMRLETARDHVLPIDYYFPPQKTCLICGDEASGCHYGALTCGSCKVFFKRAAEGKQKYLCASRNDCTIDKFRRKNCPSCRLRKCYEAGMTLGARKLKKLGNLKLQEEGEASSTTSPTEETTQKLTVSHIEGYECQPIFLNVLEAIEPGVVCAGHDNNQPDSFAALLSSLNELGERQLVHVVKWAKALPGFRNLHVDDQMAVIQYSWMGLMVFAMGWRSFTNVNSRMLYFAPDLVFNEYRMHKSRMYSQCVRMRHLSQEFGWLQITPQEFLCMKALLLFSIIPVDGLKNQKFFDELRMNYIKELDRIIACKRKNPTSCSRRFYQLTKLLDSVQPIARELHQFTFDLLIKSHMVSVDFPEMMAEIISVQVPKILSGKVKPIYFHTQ
Sequence of Glucocorticoid receptor (Homo sapiens) (P04150 whole entry, looked up): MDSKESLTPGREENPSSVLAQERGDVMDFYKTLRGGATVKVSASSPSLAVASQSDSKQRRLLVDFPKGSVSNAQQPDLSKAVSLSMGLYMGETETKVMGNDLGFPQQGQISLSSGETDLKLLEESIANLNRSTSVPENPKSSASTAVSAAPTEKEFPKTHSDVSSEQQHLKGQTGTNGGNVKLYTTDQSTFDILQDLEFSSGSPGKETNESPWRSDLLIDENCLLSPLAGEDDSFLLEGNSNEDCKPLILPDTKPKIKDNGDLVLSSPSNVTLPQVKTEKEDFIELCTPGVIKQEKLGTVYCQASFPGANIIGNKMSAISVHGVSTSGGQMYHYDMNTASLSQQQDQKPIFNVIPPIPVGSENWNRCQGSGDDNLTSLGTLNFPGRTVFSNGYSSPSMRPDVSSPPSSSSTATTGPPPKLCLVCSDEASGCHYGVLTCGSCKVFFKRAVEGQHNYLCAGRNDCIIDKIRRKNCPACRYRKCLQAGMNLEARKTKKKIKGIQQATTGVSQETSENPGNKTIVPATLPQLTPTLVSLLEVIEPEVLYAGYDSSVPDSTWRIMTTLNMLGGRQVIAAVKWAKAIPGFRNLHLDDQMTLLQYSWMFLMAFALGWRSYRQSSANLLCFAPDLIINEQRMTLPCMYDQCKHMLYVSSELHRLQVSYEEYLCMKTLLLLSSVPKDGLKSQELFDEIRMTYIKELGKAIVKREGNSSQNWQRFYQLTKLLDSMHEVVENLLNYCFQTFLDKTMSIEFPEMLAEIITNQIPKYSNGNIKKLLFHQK

CCCCOc1ccc(OCCCN2CCOCC2)cc1
fluorescence, % of fluorescein [1]: 0.0257% [at 18.6 µM] | activity change [2]: 0.0858% [at 18.6 µM] | fluorescence, % of fluorescent control [3]: -0.046% [at 18.6 µM] | fluorescence, % of Rose Bengal [4]: 0.461% [at 18.6 µM] | fluorescence, % of fluorescent control [5]: -0.102% [at 18.6 µM] | fluorescence, % of fluorescein control [6]: -0.0254% [at 18.6 µM] | fluorescence, % of fluorescent control [7]: -0.0756% [at 18.6 µM] | Potency [8]: inactive | Potency [9]: 2.54 µM (active) | Potency [10]: 1.01 µM (active) | Potency [11]: inactive | Potency [12]: inactive

O[C@@H]1CO[C@H]2[C@@H]1OC[C@@H]2O
outcome [1]: inactive | outcome [2]: inactive | outcome [3]: inactive | outcome [4]: inactive | Potency [5]: inactive | outcome [6]: inactive | Potency [7]: inactive | Potency [13]: inactive | Potency [14]: inactive | Potency [8]: inactive | Potency [9]: inactive | Potency [10]: inactive | Potency [15]: inactive | Potency [11]: inactive | Potency [12]: inactive

O=c1cc(-c2ccccc2)oc2ccc3ccccc3c12
outcome [1]: inactive | outcome [2]: inactive | outcome [3]: inactive | outcome [4]: inactive | Potency [5]: inactive | outcome [6]: inactive | Potency [7]: inactive | Potency [8]: 54.9 µM (active) | Potency [10]: 15.4 µM (active) | Potency [11]: 21.9 µM (active) | Potency [16]: inactive

O=c1c(O)c(-c2ccc(O)cc2)oc2cc(O)cc(O)c12
outcome [1]: inactive | outcome [2]: inactive | outcome [3]: inactive | outcome [4]: inactive | Potency [5]: inactive | outcome [6]: inactive | Potency [7]: inactive | Potency [13]: inactive | Potency [8]: inactive | Potency [9]: 32.8 µM (active) | Potency [10]: 11.6 µM (active) | Potency [15]: 36.8 µM (active) | Potency [11]: inactive

NC(=O)c1ccncc1
outcome [1]: inactive | outcome [2]: inactive | outcome [3]: inactive | outcome [4]: inactive | outcome [6]: inactive | Potency [7]: inactive | Potency [13]: inactive | Potency [14]: inactive | Potency [8]: inactive | Potency [9]: inactive | Potency [10]: inactive | Potency [15]: inactive | Potency [11]: inactive | Potency [17]: inactive | outcome [18]: inactive | outcome [19]: inactive | Potency [16]: inactive

CC(C)Nc1cccnc1N1CCN(C(=O)c2cc3cc(NS(C)(=O)=O)ccc3[nH]2)CC1
outcome [1]: inactive | outcome [2]: inactive | outcome [3]: inactive | outcome [4]: inactive | Potency [5]: inactive | outcome [6]: inactive | Potency [13]: inactive | Potency [8]: inactive | Potency [10]: inactive | Potency [11]: inactive | Potency [12]: inactive

O=C1c2ccccc2C(=O)N1CCc1noc(-c2ccc(CN3CCCCCC3)s2)n1
outcome [1]: inactive | outcome [3]: inactive | outcome [4]: inactive | Potency [5]: inactive | outcome [6]: inactive | Potency [7]: inactive | Potency [8]: inactive | Potency [9]: 49.9 µM (active) | Potency [10]: 39.7 µM (active) | Potency [15]: 39.7 µM (active)

CC1(C)[C@H](C(=O)O)N2C(=O)C[C@H]2S1(=O)=O
outcome [1]: inactive | outcome [2]: inactive | outcome [3]: inactive | outcome [4]: inactive | Potency [5]: inactive | outcome [6]: inactive | Potency [7]: inactive | Potency [8]: inactive | Potency [9]: inactive | Potency [10]: inactive | Potency [15]: inactive | Potency [11]: inactive | Potency [12]: inactive

CCOC(=O)/C=C/C(=O)OCC
outcome [1]: inactive | outcome [2]: inactive | outcome [3]: inactive | outcome [4]: inactive | Potency [5]: inactive | outcome [6]: inactive | Potency [7]: inactive | Potency [13]: inactive | Potency [14]: inactive | Potency [9]: inactive | Potency [10]: inactive | Potency [15]: inactive | Potency [11]: inactive | Potency [12]: inactive

CC(=O)NC1(c2cccc(F)c2)CCN(CC[C@@]2(c3ccc(Cl)c(Cl)c3)CN(c3ccccc3)C(=O)CO2)CC1
outcome [1]: inactive | outcome [2]: inactive | outcome [3]: inactive | outcome [4]: inactive | Potency [5]: inactive | outcome [6]: inactive | Potency [7]: inactive | Potency [9]: 43.4 µM (active) | Potency [10]: 54.6 µM (active) | Potency [15]: 48.7 µM (active) | Potency [11]: 39 µM (active)

CC(=O)OCC(=O)NCCCOc1cccc(CN2CCCCC2)c1
outcome [1]: inactive | outcome [2]: inactive | outcome [3]: inactive | outcome [4]: inactive | outcome [6]: inactive | Potency [7]: inactive | Potency [8]: inactive | Potency [9]: inactive | Potency [10]: inactive | Potency [15]: inactive | Potency [11]: inactive | Potency [17]: inactive | outcome [18]: inactive | outcome [19]: inactive | Potency [16]: inactive

From PubChem BioAssay (Tox21)
